Records with an inconclusive call do not appear. Activity calls are given as the source filed them. Calls come from the whole dose curve.
Columns and labels:
[1] = Primary qHTS for Huh7 cytotoxicity: counterscreen for inhibitors of MERS-S pseudotyped particle cell entry (AID 1479147); conditions: cell viability read-out; series mostly up to 57.1 µM
[2] = Primary qHTS for inhibitors of MERS-S pseudo-typed particle cell entry (AID 1479149); conditions: MERS-S pseudotyped particle entry, luciferase; series mostly up to 57.1 µM; note: nearly all actives have a fitted effect of over 60% in size
[3] = Primary qHTS for Vero E6 cytotoxicity: counterscreen for inhibitors of SARS-S pseudo-typed particle cell entry (AID 1479150); conditions: cell viability; series mostly up to 57.1 µM

Measured: Potency

O=S(=O)(O)c1cc(O)ccc1O
inactive: all assays above

CCCCC[C@@H](O)C1C(=O)OC(C)[C@H](O)/C=C/C=C/C=C/C=C/C=C(\C)C(O)C(O)C(O)C[C@H](O)C[C@H](O)C[C@H](O)C[C@H](O)C[C@@H]1O (some centres undefined)
inactive: all assays above

C[C@@H](CO)NC(=O)[C@@H]1C=C2c3cccc4[nH]cc(c34)C[C@H]2N(C)C1
inactive: all assays above

O=[N+]([O-])C(Br)(CO)CO
inactive: all assays above

CC(N)Cc1ccc(O)cc1 (centres undefined)
inactive: all assays above

CCNCC(O)c1cccc(O)c1 (centres undefined)
inactive: all assays above

O=C(OCCN1CCCCC1)C(O)(c1ccccc1)c1ccccc1
inactive: all assays above

CCC1(CC)C(=O)NC(=O)N(C)C1=O
inactive: all assays above

CCCCCCCCCC(=O)O[C@H]1CC[C@H]2[C@@H]3CCC4=CC(=O)CC[C@]4(C)[C@H]3CC[C@]12C
inactive: all assays above

C[C@]12CC[C@H]3[C@@H](CCC4=C(O)C(=O)CC[C@@H]43)[C@@H]1CC[C@@H]2OC(=O)CCC1CCCC1
inactive: all assays above

CCC1(C)CC(=O)NC(=O)C1
inactive: [1] inactive [at 114 µM] | [2] | [3]

C/C(=C\c1csc(C)n1)[C@@H]1C[C@@H]2O[C@]2(C)CCC[C@H](C)[C@H](O)[C@@H](C)C(=O)C(C)(C)[C@@H](O)CC(=O)O1
inactive: all assays above

CCC(=O)O[C@@](Cc1ccccc1)(c1ccccc1)[C@@H](C)CN(C)C
inactive: all assays above

— PubChem BioAssay (NCATS)
